Assay outcomes as filed in PubChem BioAssay.
The list is not random: actives were taken first. Their share in the collection is about 2.4%.
HUVEC tox IL1B: cytotoxicity in IL-1B stimulated HUVEC, primary screen, cytotoxicity control for IL-1B NFkB translocation project, imaging, Hoechst nuclear count, IL-1B stimulus; HUVEC cell count loss; cell count reduction, % at 2 µM; 0.41% of 94,000 active; AID 845, 2007;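 active = cell count reduction more than 3 SD above the screen-wide mean, cut at about 70% in these data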
FAK blocker: FAK kinase inhibitors, primary screen, biochemical; inhibition, %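 (tested at 7 µM)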; 0.84% of 97,000 active; AID 727, 2007; biochemical FAK kinase activity assay; in the data active = inhibition above about 19%
Target sequence (Q05397 whole entry, looked up): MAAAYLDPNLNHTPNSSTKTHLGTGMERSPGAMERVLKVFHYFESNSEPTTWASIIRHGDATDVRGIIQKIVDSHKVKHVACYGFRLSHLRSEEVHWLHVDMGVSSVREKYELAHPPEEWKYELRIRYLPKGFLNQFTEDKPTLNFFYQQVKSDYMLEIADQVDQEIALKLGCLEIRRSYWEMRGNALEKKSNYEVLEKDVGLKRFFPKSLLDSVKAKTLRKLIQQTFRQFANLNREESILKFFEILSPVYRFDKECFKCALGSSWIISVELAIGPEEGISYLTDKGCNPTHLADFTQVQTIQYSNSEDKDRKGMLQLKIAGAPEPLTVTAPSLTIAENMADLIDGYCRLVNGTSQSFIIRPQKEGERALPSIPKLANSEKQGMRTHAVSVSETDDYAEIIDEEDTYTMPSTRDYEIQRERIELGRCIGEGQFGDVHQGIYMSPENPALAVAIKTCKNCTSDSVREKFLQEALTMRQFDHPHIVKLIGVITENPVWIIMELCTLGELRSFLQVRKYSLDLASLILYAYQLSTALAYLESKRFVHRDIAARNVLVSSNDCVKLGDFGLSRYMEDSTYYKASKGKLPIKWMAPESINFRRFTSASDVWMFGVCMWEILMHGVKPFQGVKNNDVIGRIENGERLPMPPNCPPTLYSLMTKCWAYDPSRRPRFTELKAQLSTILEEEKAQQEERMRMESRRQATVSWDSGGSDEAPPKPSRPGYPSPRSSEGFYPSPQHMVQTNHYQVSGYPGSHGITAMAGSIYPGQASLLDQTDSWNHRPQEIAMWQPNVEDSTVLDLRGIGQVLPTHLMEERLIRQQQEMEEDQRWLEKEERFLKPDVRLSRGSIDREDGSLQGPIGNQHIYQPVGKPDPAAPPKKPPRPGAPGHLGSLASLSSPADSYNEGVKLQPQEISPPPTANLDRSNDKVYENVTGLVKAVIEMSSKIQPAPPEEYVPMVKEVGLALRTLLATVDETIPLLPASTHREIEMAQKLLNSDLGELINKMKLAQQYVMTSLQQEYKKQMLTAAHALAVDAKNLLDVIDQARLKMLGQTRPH
JNK3 blocker: JNK3 kinase activity inhibitors, primary screen, biochemical, human, purified enzyme; HTS; inhibition, % at 8 µM; 0.61% of 60,000 active; Mitogen-activated protein kinase 10 (Homo sapiens), P53779; in the data active = inhibition above about 17%
PTK2B oligo ant: antagonists of Pyk2 self-association, primary screen, Q293 cells, FERM NanoBiT luminescence, HTS; z-score (the deposit names both 25 µM and 10 µM); AID 1347419, 2020; 0.83% of 99,000 active; active compounds read low; Protein-tyrosine kinase 2-beta (Homo sapiens), Q14289;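 active = Z-score of -3 or lower, scaled per plate to the spread of control and sample wells; inactive = z-score above -3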;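 note: negative z-score means lost luminescence so less FERM oligomerization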
IL1B NFkB pot: enhancers of NFkB p65 translocation in HUVEC – imaging, IL-1B stimulus, high-content imaging, primary screen; HUVEC IL-1B NFkB p65 nuclear translocation imaging; activation, % at 2 µM; 0.3% of 94,000 active; AID 819, 2007;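 active = activation above 40%, about the mean plus 3 SD, also judged a hit on visual image review; inconclusive = activation above 40% but not a hit on visual review; inactive = activation not above 40% and no visual hit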;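 note: percent activation is computed from the nuclear over cytoplasmic p65 intensity ratio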
IL1B NFkB inh: inhibitors of IL-1B driven NFkB p65 nuclear import, primary screen, imaging, HUVEC, IL-1B stimulus, high-content imaging; HUVEC IL-1B NFkB p65 nuclear translocation imaging; inhibition, % at 2 µM; 0.43% of 94,000 active; AID 796, 2007;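 active = inhibition above about 30% together with a positive call from visual inspection of the well image, limit read from the data; inconclusive = inhibition above a set limit but visual check negative; inactive = inhibition not above a set limit, visual check negative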;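 note: nuclear over cytoplasmic p65 intensity ratio measured by imaging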
Each line names hits and unclear results; the compound was inactive in the other large screens.

O=c1[nH]c(=O)n(Cc2ccco2)c2c1C(C(F)(F)F)(C(F)(F)F)N=C(CCc1ccccc1)N2	PTK2B oligo ant -4 (no result: JNK3 blocker)
CCOC(=O)c1ccc(NS(=O)(=O)N2CCCCCC2)cc1	PTK2B oligo ant -3.1
O=C(OCCN1C(=O)c2ccccc2C1=O)c1cc2ccccc2o1	IL1B NFkB pot 45.3
CC(C)n1c(=S)[nH]c2ccccc2c1=O	IL1B NFkB inh 36.5 (no result: JNK3 blocker)
CNc1nnc(-c2ccc(N(C)C)cc2)s1	none (no result: JNK3 blocker)
O=C(c1ccc2ccccc2c1)N1CCN(c2ccc([N+](=O)[O-])c(N3CCOCC3)c2)CC1	IL1B NFkB pot 45 (no result: JNK3 blocker)
Nc1nc(N)nc(-c2ccc(Cl)cc2)n1	none (no result: JNK3 blocker)
COCCn1nnnc1C(c1ccc(OC)cc1OC)N1CCN(c2ccccc2)CC1 (centres undefined)	PTK2B oligo ant -4.1
COc1ccc(N2C(=O)[C@@H]3[C@H](C2=O)[C@H]2c4ccccc4C=CN2[C@@H]3C(=O)Nc2ccccc2)cc1	none (no result: JNK3 blocker)
CCOCCCNC(=S)N1C2CCC1CC(NC(=O)NC1CCCCC1)C2 (centres undefined)	none (no result: JNK3 blocker)
Cc1noc(C)c1C(=O)OCC(=O)NCCC1=CCCCC1	IL1B NFkB pot 114
Cc1noc(C)c1C(=O)NCCC1=CCCCC1	none
CCC(Sc1nc2n[nH]c(C)c2c(=N)n1-c1cccc(Cl)c1C)C(=O)N(CC)CC (centres undefined)	PTK2B oligo ant -3 (no result: JNK3 blocker)
CC(C)Oc1cc(NC(=O)CSCC(=O)Nc2cccc(C(F)(F)F)c2)c(Cl)cc1Cl	none (no result: JNK3 blocker)
CCOc1ccc2nc(NC(=O)c3cccnc3)sc2c1	none (no result: HUVEC tox IL1B, FAK blocker, JNK3 blocker, IL1B NFkB pot, IL1B NFkB inh)
COc1ccc(-n2c3c(c(=O)[nH]c2=O)C(C(F)(F)F)(C(F)(F)F)N=C(CC(C)C)N3)cc1	none (no result: JNK3 blocker)
CCOc1ccc(-c2n[nH]c(C)c2Oc2ccc(OC)cc2)c(O)c1	PTK2B oligo ant -3.1
CCOC(=O)C(NC(=O)Nc1ccc(Cl)cn1)(Oc1ccc(F)cc1)C(F)(F)F (centres undefined)	none (no result: HUVEC tox IL1B, FAK blocker, JNK3 blocker, IL1B NFkB pot, IL1B NFkB inh)
COc1cccc(Nc2ncc(C(=O)O)c3ccccc23)c1	none
Cc1ccc(C(=O)OCc2cc3ccccc3[nH]c2=O)cc1	JNK3 blocker 28.3
COC(=O)c1sccc1NC(=O)CN1CCN(c2ccc(F)cc2)CC1	JNK3 blocker 47 (no result: HUVEC tox IL1B, FAK blocker, IL1B NFkB pot, IL1B NFkB inh)
CN(NC(=O)c1cccc(Cl)c1)c1nc(-c2ccccc2)nnc1C(F)(F)F	none (no result: JNK3 blocker)
CCc1ccccc1N1CCN(S(=O)(=O)c2cc(OC)ccc2OC)CC1	PTK2B oligo ant -3.34
Cc1ccnc(N/C=C(/NC(=O)c2ccccc2)C(=O)N/N=C\c2ccc(F)cc2)n1	HUVEC tox IL1B 78, IL1B NFkB inh 56 (no result: JNK3 blocker)
CN(C)CCCOC(=O)c1cc2ccccc2o1	none
COc1ccccc1CN1CC(C(=O)N2CCN(c3ccc(F)cc3)CC2)CC1=O (centres undefined)	IL1B NFkB pot 41
CCOC(=O)c1ccc(NC(=O)C2CCN(S(=O)(=O)CC)CC2)cc1	none
CC1(C(=O)O)CCC(C(=O)Nc2ccc(S(N)(=O)=O)cc2)C1(C)C (centres undefined)	none
CC(OC(=O)c1nsc(Cl)c1Cl)C(=O)NC(C)(C)C (centres undefined)	none (no result: JNK3 blocker)
O=C(CCC1(C(=O)O)CCC(=O)NC1)NCc1ccccc1 (centres undefined)	none
Cc1sc(NC(=O)c2ccco2)c(CN2CCC(C)CC2)c1C	none (no result: JNK3 blocker)
CCOC(=O)/C(C#N)=C1/SC(CC)C(=O)N1c1ccc(Br)cc1 (centres undefined)	none (no result: JNK3 blocker)
CCOc1cccc(C2C(C(=O)c3ccc(C)o3)=C(O)C(=O)N2Cc2ccncc2)c1 (centres undefined)	IL1B NFkB inh 30
COc1ccccc1-c1nnc(SCC(=O)OC(C)C)o1	none
N#CCSc1nc2c(c(=O)n1Cc1ccco1)C1(CCCC1)Cc1ccccc1-2	none
Cc1[nH]nc(-c2ccc(OCc3cnn(-c4ccccc4)c3)cc2O)c1Oc1ccc(F)cc1	none (no result: JNK3 blocker)
CCOc1ccc2nc(NC(=O)c3cnc(C)cn3)sc2c1	IL1B NFkB inh 39.4 (no result: JNK3 blocker)
O=C(c1cccs1)N1CCN(S(=O)(=O)N2CCCCC2)CC1	HUVEC tox IL1B 92
Cc1[nH]nc(-c2ccc(OCc3cnn(-c4ccccc4)c3)c(C)c2O)c1Oc1ccccc1	none (no result: JNK3 blocker)
O=C1Nc2ccccc2C12OCCCO2	none
CNC(=O)c1[nH]cnc1C(=O)Nc1ccc(C)cc1	none (no result: JNK3 blocker, PTK2B oligo ant)
O=c1oc(-c2ccccc2NS(=O)(=O)c2ccc3ccccc3c2)nc2ccccc12	none (no result: HUVEC tox IL1B, FAK blocker, JNK3 blocker, IL1B NFkB pot, IL1B NFkB inh)
O=C(CC1C(=O)NCCN1C(=O)Nc1ccccc1)Nc1ccc2c(c1)OCO2 (centres undefined)	none
O=C1SC(SCc2ccccc2)=N/C1=C\c1ccco1	none
OC(CNCc1ccco1)Cn1c2ccc(Br)cc2c2cc(Br)ccc21 (centres undefined)	none (no result: JNK3 blocker)
CCN(CC)c1ccc2cc(C=O)c(=O)oc2c1	IL1B NFkB pot 72 (no result: JNK3 blocker)
COc1ccc(OC)c(C(c2nnnn2C2CCCC2)N2CCN(c3ccc(F)cc3)CC2)c1 (centres undefined)	PTK2B oligo ant -3.2
O=C(c1cccnc1)N1CCN(S(=O)(=O)c2ccc3ccccc3c2)CC1	none (no result: JNK3 blocker)
COc1ccc(/C=N/n2c(N)nc(-c3ccccc3)c2-c2ccccc2)cc1	none (no result: JNK3 blocker)
CCCOc1cc(N(CC)CC)ccc1/C=C(/C#N)c1nc2ccc(C)cc2[nH]1	none (no result: JNK3 blocker)
Cn1c(=O)c2c(SCC(=O)N3CCCc4ccccc43)nc(CC(C)(C)C)nc2n(C)c1=O	IL1B NFkB pot 42 (no result: PTK2B oligo ant)
COc1ccc(S(=O)(=O)NNC(=O)c2csc(-n3nc(C)cc3C(F)(F)F)n2)cc1OC	IL1B NFkB pot 52 (no result: JNK3 blocker)
COc1ccc(C=NCCC2(O)CC(C)N(C)CC2C)cc1 (centres undefined)	IL1B NFkB inh 39.7
CCOC(=O)c1ccc(N2C(=O)CC(Nc3ccc(CCO)cc3)C2=O)cc1 (centres undefined)	none (no result: JNK3 blocker)
N#Cc1c(-c2ccco2)nc(SCC(=O)Nc2cccc(Cl)c2)[nH]c1=O	JNK3 blocker 25.1
COCCn1nnnc1C(c1ccc(OC)cc1OC)N1CCN(c2ccccc2F)CC1 (centres undefined)	PTK2B oligo ant -4.4
Cn1cc(/C=N/n2cnc3scc(-c4ccc(Cl)cc4)c3c2=O)c2ccccc21	IL1B NFkB inh 37
CCCCCC(=O)N/N=C/c1ccc([N+](=O)[O-])o1	HUVEC tox IL1B 93.4 (no result: JNK3 blocker)
COc1ccc(-c2cc(C(F)(F)F)nc(-n3cc(Br)cn3)n2)cc1	IL1B NFkB pot 53.7 (no result: JNK3 blocker)
CC1CN(C(=O)CN2C(=O)c3ccccc3C2=O)CC(C)O1 (centres undefined)	none
CC(C)(C)C(=O)NC1(C(F)(F)F)C(=O)Nc2c1c(=O)[nH]c(=O)n2Cc1ccco1 (centres undefined)	none (no result: HUVEC tox IL1B, FAK blocker, IL1B NFkB pot, IL1B NFkB inh)
CCCn1c(SCC(=O)Nc2ccc(OCC)cc2)nnc1C(C)C	none (no result: JNK3 blocker)
S=c1[nH]nc(-c2ccco2)n1C1CCCCC1	none (no result: HUVEC tox IL1B, FAK blocker, PTK2B oligo ant, IL1B NFkB pot, IL1B NFkB inh)
Cc1ccc2nc3c(cc(C#N)c(=N)n3CCCN3CCOCC3)c(=O)n2c1	none (no result: JNK3 blocker, PTK2B oligo ant)
N#Cc1nc(-c2cccs2)oc1NCc1ccc(Cl)cc1	none (no result: HUVEC tox IL1B, FAK blocker, IL1B NFkB pot, IL1B NFkB inh)
